Measured values as given in PubChem BioAssay AID492960 (National Center for Advancing Translational Sciences (NCATS), 2010).
Results filed as inconclusive are left out. Entries that show only a call come without a potency. Active and inactive are the calls of the source. Calls come from the whole dose curve; as a rule, active = well fitted curve in the direction sought with a large enough effect; inconclusive = small, poorly fitted or top-dose-only effect, or effect the other way, or another doubt; inactive = no such curve, though single readings can be large or run the other way.

Test: Secondary Assay for lipid storage modulators: HepG2 cell LDSA assay for probe SAR
Settings: HepG2 lipid droplet BODIPY, laser-scanning cytometry, 18-24 h; series mostly up to 46.1 µM
From the text: NIH Molecular Libraries Probe Production Centers Network [MLPCN] NIH Chemical Genomics Center [NCGC] MLPCN Grant: 1 R03 MH085686-01 Assay Submitter (PI): Beller, Mathias; Max-Planck-Institut fur Biophysikalische Chemie NCGC Assay Overview: Storing lipids as a reservoir for energy or the anabolism of elementary metabolites is a common feature of probably all cells and is conserved from bacteria to humans. The universal cellular lipid storage organelle is the so-called lipid storage droplet (LD). Although ubiquitous, LDs share a simple structure composed of a hydrophobic core that harbors the storage lipids, which is shielded by a droplet-specific phospholipid monolayer to which proteins are attached. The current model of LD biogenesis involves an incorporation of the lipid core into the membrane leaflets of the endoplasmic reticulum (ER) followed by a subsequent budding-like maturation of a LD, which ultimately pinches off. Once released, LD volume can increase by localized lipogenesis or fusion of existing droplet. Storage lipids are re-mobilized enzymatically by lipase activity. Lipase regulation in the adipocyte is heavily studied and involves multiple components including catecholamine signaling, the LD-associated proteins Perilipin and comparative gene identification (CGI-58) and at least two lipases named hormone sensitive lipase (HSL) and adipocyte triglyceride lipase (ATGL). LD regulation outside of the adipocyte is poorly understood and only few components are known. However, there is an urgent need to learn more about ectopic fat depots as mislocalized storage of lipids, for example in the liver or muscle, is an eminent health problem associated with insulin resistance or the metabolic syndrome.
NCGC Assay Protocol Summary: The assay was performed with HepG2 cells, using an oleic acid feeding protocol similar to the S3 assay. We dispensed 4 uL of cells to give 700 cells/well into Greiner bio-one 1,536-well plates (black walled, clear bottom). Triacsin C (Sigma-Aldrich T-4540), an inhibitor of long-chain fatty acyl CoA synthetase that blocks synthesis of triglycerides, was used as a positive control for lipid under-storage using a final concentration of 20 uM. The orexin antagonist, SB408124 - previously identified to stimulate lipid over-storage, was used as a positive control for lipid over-storage using a final concentration of 20 uM. A total of 23 nL of compound solution of different concentrations were transferred to the assay plates using a Kalypsys pin tool equipped with a 1,536-pin array containing 10-nL slotted pins (FP1S10, 0.457-mm diameter, 50.8 mm long; V&P Scientific). One microliter of oleic acid was added (400 uM final concentration), and the plate was lidded with stainless steel rubber gasket lined lids containing pinholes. After 18-24 h incubation at […] and 95% humidity, 4 uL of the dyes BODIPY 493/503 (Molecular Probes) and the Cell Tracker Red CMTPX dye (Molecular Probes) were added to the wells to stain lipid droplets and enumerate cell number, respectively. Fluorescence was detected by excitation of the fluorophores with a 488-nm laser on an Acumen Explorer (TTP Lab Tech). The total intensity in channel 2 (500-530 nm) reflected lipid droplet accumulation. Cells were detected using channel 3 (575-640 nm) with 5-um width and 100-um depth filters. The ratio of the number of objects in PMT channel 2 over the number of objects in PMT channel 3 was also calculated. Percent activity was computed relative to an internal control (100% inhibited lipid droplet deposition due to the presence of 20 uM Triacsin C), which was added to 32 wells/plate.

SMILES | Potency
CCOc1ccc(CCNC(=O)c2cc3sccc3n2CC)cc1OCC | 11.2 µM (active)
COc1ccc(-c2cnc(SCC(=O)Nc3nc(C)cs3)n2-c2ccccc2)cc1 | inactive
C[C@@H](NCCCc1cccc(C(F)(F)F)c1)c1cccc2ccccc12 | inactive
O=C(NC1CCCCC1)NC1(C(=O)N2CCCC2)CCCCC1 | inactive
O=C(O)CCc1ccc(NCc2cccc(Oc3ccccc3)c2)cc1 | inactive
CCOc1ccc(CCNC(=O)c2cccs2)cc1OCC | inactive
O=C(Cc1ccccc1)NC1CCCc2c1cnn2-c1ccc(F)cc1F (stereo unspecified) | inactive
COc1ccc(CCNC(=O)c2cc3sccc3n2Cc2ccccc2)cc1OC | inactive
CCOc1ccc(CCNC(=O)c2cc3sccc3[nH]2)cc1OCC | inactive
O=C(NC1CCCc2c1cnn2-c1ccc(F)cc1F)C1CC1 (stereo unspecified) | inactive
O=C(NC1CCCc2c1cnn2-c1ccc(F)cc1F)C1CCCCN1 (stereo unspecified) | inactive
CCOc1ccc(NC(=O)NC2(C(=O)N3CCCCC3)CCCCC2)cc1 | inactive
CCOc1ccc(CCNC(=O)c2csc(Br)n2)cc1OCC | inactive
CCOC(=O)C1CCN(C(=O)C2(NC(=O)NCc3ccccc3)CCCCC2)CC1 | inactive
CCOC(=O)C1CCN(C(=O)CNC(=O)Nc2ccccc2Cl)CC1 | inactive
CCOc1ccc(CCNC(=O)c2ccc3[nH]ccc3c2)cc1OCC | inactive

SMILES | Potency
CCn1c(-c2ccc(C)cc2)cnc1SCC(=O)Nc1nc(C)cs1 | inactive
O=C(O)c1cccc(-c2noc(-c3ccccc3F)n2)c1 | inactive
CCOc1ccc(CCNC(=O)c2ccc(C3(C(F)(F)F)N=N3)cc2)cc1OCC | inactive
CCn1c(C(=O)NCCc2ccc(OC)c(OC)c2)cc2sc(Cl)cc21 | inactive
CCOc1ccc(CCNC(=O)c2cc3sccc3n2C)cc1OCC | 25 µM (active)
O=C(c1cc2sccc2n1Cc1ccccc1)N(CCc1ccc(O)c(O)c1)Cc1ccccc1 | inactive
CCOc1ccc(CCNC(=O)C2(c3ccccc3)CC2)cc1OCC | inactive
COc1nc(-c2ccc3c(c2)OCO3)n(-c2ccc(NC(=O)CSc3ccccc3)cc2)n1 | inactive
CCOc1ccc(CCNC(=O)c2cc3sccc3n2CC=C(C)C)cc1OCC | inactive
O=C(NC1CCCc2c1cnn2-c1cc(F)cc(F)c1)c1cccc2nccnc12 (stereo unspecified) | inactive
CCOC(=O)C1CCN(C(=O)C2(NC(=O)Nc3ccccc3Cl)CCC2)CC1 | inactive
CCOc1ccc(CCNC(=O)C2COc3ccccc3O2)cc1OCC (stereo unspecified) | inactive
O=C(NC1CCCc2c1cnn2-c1ccc(F)cc1F)c1ccccn1 (stereo unspecified) | inactive
CCOC(=O)C1CCN(C(=O)C2(NC(=O)Nc3ccccc3Cl)CC2)CC1 | inactive
COc1ccc(CCNC(=O)c2cc3sccc3n2Cc2ccc(Cl)cc2)cc1OC | inactive
